The campaign covered roughly 300,000 compounds. About 2,300 (0.77%) were called active.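 How the source made its calls: active means more than half of replicate wells show activity change below -50%, luminescence cut by over half; inconclusive means some wells, but at most half, below -50%; inactive means no replicate well below -50%.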 For the sample, actives were picked, then their nearest neighbours and some compounds at random.

The nature of the test: HSF1 inhibitors in luciferase reporter cells, primary screen, cell-based, NIH3T3, luminescence (AID 2098).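 Further: luciferase reports HSF-1 transcriptional activity via heat shock element; 0% = median of DMSO wells and -100% = zero luminescence signal.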 Conditions: NIH3T3-HGL HSE-luciferase, MG132-induced, luminescence 8 h; hits give low values; screened at 7.5 µM (by protocol).
Regarding `Cc1ccc(CSCC(=O)N(C)CC(=O)Nc2ccc(C)cc2)cc1`, the activity change, negative = inhibition was -72.3% (active).

On to `Cc1ccc(OCC(=O)c2cc(C)n(Cc3ccco3)c2C)c([N+](=O)[O-])n1`, for which the activity change, negative = inhibition is -39.8% (inactive).

On to `COc1ccccc1C(=O)NNC(=O)CCN1C(=O)/C(=C\c2ccccc2)SC1=S`, for which the activity change, negative = inhibition was 3.5% (inactive).

With `O=C(c1ccc(Cl)cc1)c1ccc(OCC(O)CN2CCCCC2)cc1` (configuration not stated), the activity change, negative = inhibition was -7.88% (inactive).

On to `Cc1ccc(Cl)c(OCC(=O)N(C)CC(=O)Nc2ccc(N3CCOCC3)cc2)c1`, for which the activity change, negative = inhibition is 4.7% (inactive).

Turning to `Cc1ccc(S(=O)(=O)N(NC2=NS(=O)(=O)c3ccccc32)C(=O)c2ccccc2)cc1`, the activity change, negative = inhibition is -2.65% (inactive).

For the molecule `CCOc1ccc(N=C2NC(=O)S/C2=C\c2ccc(O)cc2)cc1`, the activity change, negative = inhibition was 8.7% (inactive).

On to `CCCNC(=O)c1ccc(N2CCC3(CC2)CC(c2cccc(Br)c2)=NO3)c(NC(=O)c2ccco2)c1`, for which the activity change, negative = inhibition was -5.02% (inactive).

As for `COc1ccc(OCc2cccc(C(=O)N3CCCC3)c2)cc1`, the activity change, negative = inhibition is -11% (inactive).

`C[C@@H]1O[C@@H](OC[C@H]2O[C@@H](Oc3c(-c4ccc(O)cc4)oc4cc(O)cc(O)c4c3=O)[C@H](O)[C@@H](O)[C@@H]2O)[C@H](O)[C@H](O)[C@H]1O`: the activity change, negative = inhibition is 2.53% (inactive).

Take `COc1cc(SC)ccc1C(=O)Nc1nc(C)cs1`: the activity change, negative = inhibition was -63.8% (active).

With `CC(C)(C)Oc1ccccc1Nc1nc(NCCO)nc(N2CCCC2)n1`, the activity change, negative = inhibition was -2.91% (inactive).

As for `Cc1ccc(C)c(N2CCN(C(=O)CCCCCn3c(=S)[nH]c4ccc(N5CCOCC5)cc4c3=O)CC2)c1`, the activity change, negative = inhibition is -73.3% (active).

`CCOc1ccc(NS(=O)(=O)c2ccc(C(=O)NC3CCN(Cc4ccccc4)CC3)cc2)cc1`: the activity change, negative = inhibition was -0.719% (inactive).

Take `Cc1ccc(C)c(OCCC(=O)OCC(=O)c2ccc3c(c2)NC(=O)CO3)c1`: the activity change, negative = inhibition was 1.77% (inactive).

Regarding `CC1CCCCC1NC(=O)c1cc(=O)[nH]c2ccccc12` (configuration not stated), the activity change, negative = inhibition is -3.75% (inactive).

As for `Cc1ccc(-n2c(=O)cc(N3CCN(Cc4ccccc4)CC3)[nH]c2=O)cc1`, the activity change, negative = inhibition is -57.4% (active).

Regarding `O=C1/C(=C\c2ccc(O)cc2)CCC1CNc1ccc(Cl)cc1` (configuration not stated), the activity change, negative = inhibition is -5.88% (inactive).

Consider `COc1ccc(/C=N/NC(=O)CNC(=O)c2ccc(S(=O)(=O)N3CCCC3)cc2)c(OC)c1`, for which the activity change, negative = inhibition is -4.96% (inactive).

`O=C(CCN1C(=O)C2CCCCC2C1=O)Nc1ccc(OC(F)F)cc1` (configuration not stated): the activity change, negative = inhibition was 5.73% (inactive).

Take `Cc1cccc(N=C2NN=C(c3c[nH]c4ccccc34)CS2)c1`: the activity change, negative = inhibition is 14.3% (inactive).

As for `O=C(CCCN=C1NS(=O)(=O)c2ccccc21)OCC(=O)c1ccc(F)c(F)c1`, the activity change, negative = inhibition was -2.57% (inactive).

Regarding `O=C(c1ccc(NS(=O)(=O)c2ccc3[nH]c(=O)[nH]c3c2)cc1)N1CCCCC1`, the activity change, negative = inhibition was -2.36% (inactive).

Consider `O=C(c1noc2c1CCCC2)N1CCc2ccccc2C1`, for which the activity change, negative = inhibition is 12.4% (inactive).

As to `CCN(CC(=O)N1CCCC1)S(=O)(=O)c1ccc(F)cc1`, the activity change, negative = inhibition was -65.5% (active).

Take `CCc1cccc(NC(=O)COC(=O)C2CCN(c3ccc(C(F)(F)F)cn3)CC2)c1`: the activity change, negative = inhibition is -4.52% (inactive).

With `C=CCOC(=O)C1=C[C@H](c2ccc(Br)cc2)C[C@H](OCCCCO)O1`, the activity change, negative = inhibition is -3.77% (inactive).

Source of the values: PubChem BioAssay AID2098 (Broad Institute, 2009).
